# Laboratory results reported in the supplement of paper PMC10849652.
# About 8,800 targets were measured; listed, in parts, are those with a hit and a random draw of the rest. About 0.5% of all pairs of compound and target were hits. Values without a mark were called inactive.
# Key:
# Experiment in all cases: log2 fold change, soluble protein after heating vs DMSO (PISA); higher = thermal stabilisation; K562 lysate, 10 uM; active = over 0.2 and 3.5 SD of the protein, either way, in both replicates (recomputed)
# [1] = compound: C=CC(=O)N1CCC[C@@H](n2nc(-c3ccc(Oc4ccccc4)cc3)c3c(N)ncnc32)C1 [ibrutinib]
# How it was run: (§1)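 Values give the log-two fold change in thermal stability against solvent controls, from duplicates. Crude K562 extract at 1 mg/mL protein, made by dounce homogenisation in PBS pH 7.4 with 1 mM MgCl2, was treated with 10 μM compound for 30 min. After 3 min heating across 48°C-58°C, aliquots were pooled, adjusted to 0.5% NP-40 at 4°C and centrifuged at 21,000xg for 90 min. The supernatant was measured by TMTpro 16plex LC-MS/MS with channel sums equalised.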
# [2] = compound: CC(=O)c1cnc2ccc(-c3cc(Cl)c(O)c(Cl)c3)nc2c1N[C@H]1CC[C@H](CN(C)C)CC1
# How it was run: as §1
# [3] = compound: CC(C)(C)Cn1c(N)nc2ccc(-c3[nH]c(C(C)(C)C)nc3-c3ccc(F)cc3)nc21 [ralimetinib]
# How it was run: as §1
# [4] = compound: CC(C)(O)CC(=O)NCCn1ccc2ncnc(Nc3ccc(Oc4cccc(C(F)(F)F)c4)c(Cl)c3)c21
# How it was run: as §1
# [5] = compound: CC(C)C1=C2N=C(C=C(N2N=C1)NCC3=CC=CC=C3)NCCCCCCN
# How it was run: as §1
# [6] = compound: CC1=C(C(CC(=O)N1)C2=CC=C(C=C2)C(F)(F)F)C(=O)NC3=C(C=C4C(=C3)C=NN4)F
# How it was run: as §1
# [7] = compound: CC1=C(C2=C(C=C1)C(=O)C3=CC=CC=C3N2CCCN)C
# How it was run: as §1
# [8] = compound: CC1=C(C=C(C=C1)NC(=O)C2=CC(=CC=C2)C(C)(C)C#N)NC3=CC4=C(C=C3)N=CN(C4=O)C
# How it was run: as §1
# [9] = compound: CC1=C(C=C(C=C1)NC(=O)C2=CC(=CC=C2)N(C)C)NC(=O)C3=CC=C(C=C3)O
# How it was run: as §1
# [10] = compound: CC1=CC=C(C=C1)SC2=C3C=C(SC3=CN=C2)C(=O)N
# How it was run: as §1
# [11] = compound: CCCS(=O)(=O)Nc1ccc(F)c(C(=O)c2c[nH]c3ncc(-c4ccc(Cl)cc4)cc23)c1F [vemurafenib]
# How it was run: as §1
# [12] = compound: CCCS(=O)(=O)Nc1ccc(F)c(C(=O)c2c[nH]c3ncc(Cl)cc23)c1F
# How it was run: as §1
# [13] = compound: CCN(CCCOc1ccc2c(Nc3cc(CC(=O)Nc4cccc(F)c4)[nH]n3)ncnc2c1)CCOP(=O)(O)O [barasertib]
# How it was run: as §1
# [14] = compound: CC[C@@H]1C(=O)N(C)c2cnc(Nc3ccc(C(=O)NC4CCN(C)CC4)cc3OC)nc2N1C1CCCC1
# How it was run: as §1
# [15] = compound: CC[C@@H]1C(=O)N(C)c2cnc(Nc3ccc(C(=O)N[C@H]4CC[C@H](N5CCN(CC6CC6)CC5)CC4)cc3OC)nc2N1C(C)C [volasertib]
# How it was run: as §1
# [16] = compound: CCn1c(C(=O)N(C2CC2)C2CC2)cc2c3c(ncn3C)c(Nc3cc(C)n(C)n3)nc21
# How it was run: as §1
# [17] = compound: CCn1cc(-c2ccnc3[nH]c(-c4cccc(CN(C)C)c4)cc23)c(-c2ccc(NC(=O)N(C)C)cc2)n1
# How it was run: as §1
# [18] = compound: CN1CCC(CNc2ccc3ncc(-c4cccc(OC(F)(F)F)c4)n3n2)CC1
# How it was run: as §1
# [19] = compound: CN1CCN(CCOc2cc(OC3CCOCC3)c3c(Nc4c(Cl)ccc5c4OCO5)ncnc3c2)CC1 [saracatinib]
# How it was run: as §1
# [20] = compound: CN1CCN(c2nc(C3=C(c4c[nH]c5ccccc45)C(=O)NC3=O)c3ccccc3n2)CC1 [sotrastaurin]
# How it was run: as §1
# UniProt Q02094, sequence (Q02094 whole entry, looked up): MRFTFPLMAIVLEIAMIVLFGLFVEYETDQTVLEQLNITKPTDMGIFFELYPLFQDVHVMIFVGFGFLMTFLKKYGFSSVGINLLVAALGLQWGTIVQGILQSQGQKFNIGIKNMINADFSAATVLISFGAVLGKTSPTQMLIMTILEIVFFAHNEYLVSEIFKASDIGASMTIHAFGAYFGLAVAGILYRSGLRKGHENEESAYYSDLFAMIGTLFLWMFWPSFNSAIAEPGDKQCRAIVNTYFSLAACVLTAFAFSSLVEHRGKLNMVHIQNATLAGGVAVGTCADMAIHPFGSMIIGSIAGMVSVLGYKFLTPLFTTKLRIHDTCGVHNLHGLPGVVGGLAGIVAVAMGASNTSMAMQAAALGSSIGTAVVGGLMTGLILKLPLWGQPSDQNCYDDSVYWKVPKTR
# UniProt Q9UKL0, sequence (Q9UKL0 whole entry, looked up): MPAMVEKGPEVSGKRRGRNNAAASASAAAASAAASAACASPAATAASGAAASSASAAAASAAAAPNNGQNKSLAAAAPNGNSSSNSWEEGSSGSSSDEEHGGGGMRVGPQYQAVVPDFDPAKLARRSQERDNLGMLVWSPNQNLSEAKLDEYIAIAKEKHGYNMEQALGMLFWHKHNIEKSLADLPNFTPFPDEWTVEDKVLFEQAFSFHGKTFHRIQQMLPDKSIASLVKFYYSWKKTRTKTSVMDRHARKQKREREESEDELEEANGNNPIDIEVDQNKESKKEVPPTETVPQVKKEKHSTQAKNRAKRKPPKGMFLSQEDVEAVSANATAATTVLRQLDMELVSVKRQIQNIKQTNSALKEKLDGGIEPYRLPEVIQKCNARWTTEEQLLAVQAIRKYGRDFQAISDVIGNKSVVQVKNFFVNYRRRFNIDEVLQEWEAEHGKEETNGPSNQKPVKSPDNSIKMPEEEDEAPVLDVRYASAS
# UniProt O15541, sequence (O15541 whole entry, looked up): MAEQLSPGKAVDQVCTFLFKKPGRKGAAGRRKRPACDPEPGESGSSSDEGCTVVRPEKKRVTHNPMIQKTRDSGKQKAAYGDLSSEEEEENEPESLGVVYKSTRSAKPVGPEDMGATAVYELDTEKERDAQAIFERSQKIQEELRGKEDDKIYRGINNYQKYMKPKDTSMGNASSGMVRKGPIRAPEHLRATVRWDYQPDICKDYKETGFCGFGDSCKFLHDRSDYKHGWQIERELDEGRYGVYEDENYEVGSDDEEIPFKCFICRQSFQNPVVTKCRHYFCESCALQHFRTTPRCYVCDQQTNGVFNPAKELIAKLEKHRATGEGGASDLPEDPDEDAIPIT
# UniProt Q9Y3Z3, sequence (Q9Y3Z3 whole entry, looked up): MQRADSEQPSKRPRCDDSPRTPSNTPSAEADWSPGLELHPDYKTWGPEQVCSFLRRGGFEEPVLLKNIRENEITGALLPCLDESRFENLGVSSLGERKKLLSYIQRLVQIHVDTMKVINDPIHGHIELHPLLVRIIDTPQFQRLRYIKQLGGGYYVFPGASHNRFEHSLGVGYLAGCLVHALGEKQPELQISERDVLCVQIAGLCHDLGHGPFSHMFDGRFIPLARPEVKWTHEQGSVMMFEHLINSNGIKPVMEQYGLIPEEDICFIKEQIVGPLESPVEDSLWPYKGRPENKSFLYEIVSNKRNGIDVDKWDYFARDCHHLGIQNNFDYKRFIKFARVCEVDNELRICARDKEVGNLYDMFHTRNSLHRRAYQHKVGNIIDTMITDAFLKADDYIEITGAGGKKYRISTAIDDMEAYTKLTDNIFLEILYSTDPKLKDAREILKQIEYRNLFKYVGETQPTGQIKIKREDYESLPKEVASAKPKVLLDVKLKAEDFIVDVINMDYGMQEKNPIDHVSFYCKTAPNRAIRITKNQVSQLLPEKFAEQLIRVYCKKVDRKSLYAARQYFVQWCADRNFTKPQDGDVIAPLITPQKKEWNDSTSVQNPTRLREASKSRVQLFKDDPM
# UniProt Q6UVJ0, sequence (Q6UVJ0 whole entry, looked up): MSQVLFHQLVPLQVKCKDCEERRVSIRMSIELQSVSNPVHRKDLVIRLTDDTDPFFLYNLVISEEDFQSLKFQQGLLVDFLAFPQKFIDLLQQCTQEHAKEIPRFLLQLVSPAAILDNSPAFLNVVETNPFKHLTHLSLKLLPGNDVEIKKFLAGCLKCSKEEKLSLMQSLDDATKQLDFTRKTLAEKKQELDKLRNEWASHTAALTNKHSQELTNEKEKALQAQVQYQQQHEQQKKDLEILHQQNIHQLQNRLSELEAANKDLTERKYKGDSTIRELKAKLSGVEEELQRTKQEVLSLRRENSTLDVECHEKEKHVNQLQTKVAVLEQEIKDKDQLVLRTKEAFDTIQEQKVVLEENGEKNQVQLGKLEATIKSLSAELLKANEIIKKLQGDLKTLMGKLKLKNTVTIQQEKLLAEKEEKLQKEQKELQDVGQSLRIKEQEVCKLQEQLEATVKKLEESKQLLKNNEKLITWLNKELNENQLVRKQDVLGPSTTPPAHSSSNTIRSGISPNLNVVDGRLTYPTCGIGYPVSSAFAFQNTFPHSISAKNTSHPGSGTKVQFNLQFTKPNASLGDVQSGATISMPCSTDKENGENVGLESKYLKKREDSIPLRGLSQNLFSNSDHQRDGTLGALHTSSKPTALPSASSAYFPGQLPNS
# UniProt P78406, sequence (P78406 whole entry, looked up): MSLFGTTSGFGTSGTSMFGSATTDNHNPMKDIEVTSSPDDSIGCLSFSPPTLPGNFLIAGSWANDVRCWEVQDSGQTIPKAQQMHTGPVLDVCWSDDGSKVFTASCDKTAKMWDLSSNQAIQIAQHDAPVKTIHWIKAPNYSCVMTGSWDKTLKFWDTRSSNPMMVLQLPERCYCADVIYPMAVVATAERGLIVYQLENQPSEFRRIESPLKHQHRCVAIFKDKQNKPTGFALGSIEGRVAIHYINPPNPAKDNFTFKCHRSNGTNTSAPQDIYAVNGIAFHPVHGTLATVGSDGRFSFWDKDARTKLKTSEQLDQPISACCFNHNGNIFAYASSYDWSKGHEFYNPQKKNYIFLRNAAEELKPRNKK
# UniProt Q96HR9, sequence (Q96HR9 whole entry, looked up): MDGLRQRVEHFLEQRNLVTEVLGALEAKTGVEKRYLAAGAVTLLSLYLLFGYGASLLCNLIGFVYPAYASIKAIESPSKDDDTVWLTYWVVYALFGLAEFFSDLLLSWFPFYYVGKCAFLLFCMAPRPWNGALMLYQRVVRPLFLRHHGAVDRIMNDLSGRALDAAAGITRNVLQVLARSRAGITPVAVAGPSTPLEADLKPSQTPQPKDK
# UniProt P35250, sequence (P35250 whole entry, looked up): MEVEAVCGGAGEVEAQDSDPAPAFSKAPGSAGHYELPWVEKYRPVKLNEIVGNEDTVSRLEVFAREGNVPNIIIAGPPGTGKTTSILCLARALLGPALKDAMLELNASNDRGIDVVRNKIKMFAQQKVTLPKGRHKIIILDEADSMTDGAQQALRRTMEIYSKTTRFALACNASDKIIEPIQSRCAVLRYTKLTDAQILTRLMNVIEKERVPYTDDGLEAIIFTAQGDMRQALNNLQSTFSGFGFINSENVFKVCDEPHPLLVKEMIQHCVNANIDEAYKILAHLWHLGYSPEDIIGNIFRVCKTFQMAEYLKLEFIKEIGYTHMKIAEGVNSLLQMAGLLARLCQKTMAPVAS
# UniProt Q9BVS4, sequence (Q9BVS4 whole entry, looked up): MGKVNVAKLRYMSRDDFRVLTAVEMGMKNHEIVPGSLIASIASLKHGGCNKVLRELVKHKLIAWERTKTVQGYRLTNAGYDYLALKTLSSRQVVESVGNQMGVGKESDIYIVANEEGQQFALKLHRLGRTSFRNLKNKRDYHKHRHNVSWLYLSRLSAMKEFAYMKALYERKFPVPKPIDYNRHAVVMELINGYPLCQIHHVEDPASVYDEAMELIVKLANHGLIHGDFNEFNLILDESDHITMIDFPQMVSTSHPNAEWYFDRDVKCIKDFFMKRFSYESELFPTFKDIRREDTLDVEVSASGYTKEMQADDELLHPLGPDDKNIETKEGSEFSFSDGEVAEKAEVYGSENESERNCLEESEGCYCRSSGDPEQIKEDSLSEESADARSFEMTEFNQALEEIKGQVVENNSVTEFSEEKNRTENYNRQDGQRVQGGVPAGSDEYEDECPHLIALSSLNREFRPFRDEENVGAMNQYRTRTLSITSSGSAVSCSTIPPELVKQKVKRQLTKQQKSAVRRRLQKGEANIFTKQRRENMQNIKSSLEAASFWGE
# UniProt Q9Y6B6, sequence (Q9Y6B6 whole entry, looked up): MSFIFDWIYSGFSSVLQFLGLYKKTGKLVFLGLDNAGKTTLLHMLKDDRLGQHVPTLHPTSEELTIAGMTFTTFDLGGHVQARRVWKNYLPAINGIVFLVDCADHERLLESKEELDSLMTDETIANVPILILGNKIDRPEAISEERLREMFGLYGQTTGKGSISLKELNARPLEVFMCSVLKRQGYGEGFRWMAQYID
# UniProt Q9H974, sequence (Q9H974 whole entry, looked up): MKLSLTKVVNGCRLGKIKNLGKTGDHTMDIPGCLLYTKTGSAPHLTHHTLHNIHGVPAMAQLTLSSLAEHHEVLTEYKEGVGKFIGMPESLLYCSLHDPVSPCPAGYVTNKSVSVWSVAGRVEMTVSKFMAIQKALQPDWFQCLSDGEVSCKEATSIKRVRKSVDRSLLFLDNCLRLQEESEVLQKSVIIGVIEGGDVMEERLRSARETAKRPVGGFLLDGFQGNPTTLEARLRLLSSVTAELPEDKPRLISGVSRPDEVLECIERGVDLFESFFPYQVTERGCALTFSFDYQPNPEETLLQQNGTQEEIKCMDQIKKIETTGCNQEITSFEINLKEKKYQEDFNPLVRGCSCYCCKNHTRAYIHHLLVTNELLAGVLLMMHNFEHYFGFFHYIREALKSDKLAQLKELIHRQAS
# UniProt Q92930, sequence (Q92930 whole entry, looked up): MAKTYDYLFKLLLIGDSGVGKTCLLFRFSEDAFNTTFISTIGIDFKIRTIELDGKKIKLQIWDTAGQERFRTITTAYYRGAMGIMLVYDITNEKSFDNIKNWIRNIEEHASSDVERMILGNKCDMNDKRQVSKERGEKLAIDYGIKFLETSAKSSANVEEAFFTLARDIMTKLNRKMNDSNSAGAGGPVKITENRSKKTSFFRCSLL
Target,log2 fold change [1],log2 fold change [2],log2 fold change [3],log2 fold change [4],log2 fold change [5],log2 fold change [6],log2 fold change [7],log2 fold change [8],log2 fold change [9],log2 fold change [10],log2 fold change [11],log2 fold change [12],log2 fold change [13],log2 fold change [14],log2 fold change [15],log2 fold change [16],log2 fold change [17],log2 fold change [18],log2 fold change [19],log2 fold change [20]
REEP6 (UniProt Q96HR9),-0.026,-0.026,0.018,-0.029,-0.067,-0.006,-0.066,0.084,0.055,0.038,0.072,0.021,0.093,-0.022,0.077,0,-0.358 (active),0.072,0.094,0.017
SERPINI1 (UniProt Q99574),0.063,0.075,0.001,0.024,0.005,0.056,0.004,-0.024,-0.028,-0.054,0.027,0.008,-0.006,0.024,-0.001,0.03,0.001,0.069,0,0.016
RAB8B (UniProt Q92930),-0.03,-0.018,-0.035,-0.013,-0.003,0.051,-0.001,0.01,0.099,-0.06,-0.137,0,-0.036,0.028,-0.036,0.007,0.252,-0.142,0.08,-0.024
RCOR1 (UniProt Q9UKL0),0.016,-0.001,0.023,-0.028,0.264,0,0.013,-0.049,0.02,0.021,0.028,-0.03,0.108,-0.008,0.003,-0.001,-0.071,0.017,0.001,0.004
SAMHD1 (UniProt Q9Y3Z3),-0.009,-0.022,0.056,-0.004,-0.002,0.003,-0.017,0.006,0.067,-0.003,0.034,0.045,0.007,-0.032,-0.037,0.068,-0.096,0.079,-0.052,0.032
RIOK2 (UniProt Q9BVS4),-0.012,0.512 (active),0.026,-0.014,-0.021,-0.018,-0.011,-0.016,0.013,0.052,-0.074,0.006,-0.053,0.016,-0.026,-0.03,-0.115,0.066,-0.023,0.04
SEC13 isoform 3 (UniProt P55735),-0.084,-0.025,0.024,-0.01,-0.015,-0.005,0.034,-0.032,0.031,-0.014,-0.001,-0.004,-0.031,-0.013,0.007,0.003,0.507 (active),-0.042,-0.027,-0.015
RBM5 (UniProt P52756),-0.017,0.03,0.004,0.042,-0.141,-0.004,0.065,0.035,-0.007,-0.06,-0.021,-0.018,0.087,0.013,-0.277,0.064,0.048,-0.012,-0.039,-0.03
RFC2 (UniProt P35250),0.009,0.018,0.036,0.044,-0.002,-0.001,0.011,0.008,0.048,-0.001,-0.043,0.007,0.038,-0.095,-0.09,0.024,-0.068,0.023,-0.005,0.03
RHAG (UniProt Q02094),0.004,-0.035,-0.001,-0.068,0.042,0.09,-0.056,0.08,0.008,-0.003,-0.032,-0.116,0.054,-0.16,0.053,-0.003,-0.413 (active),0.121,0.053,0.029
RAE1 (UniProt P78406),-0.033,-0.01,0.007,0.185,-0.007,-0.022,0.012,-0.064,0.011,0.023,-0.017,-0.021,-0.051,0.04,-0.081,0.018,-0.355 (active),0.131,0.039,0.044
SAR1B (UniProt Q9Y6B6),0.02,-0.094,0.045,-0.032,0.093,0.154,-0.018,0.026,-0.065,0.077,0.034,0,0.165,0.04,-0.042,0.017,-0.017,-0.09,0.041,0.047
SASS6 (UniProt Q6UVJ0),-0.006,0.023,-0.006,-0.056,-0.017,0.024,0.007,0.015,0.001,-0.021,0.042,-0.024,-0.016,0.039,-0.024,0.024,0.154,-0.047,0.059,-0.02
QTRT2 isoform 4 (UniProt Q9H974),0.01,0.002,0.014,-0.028,-0.014,-0.035,0.006,-0.025,-0.003,-0.013,0.003,0.012,0.004,-0.022,0.036,-0.035,-0.318 (active),0.227 (active),0.016,0.013
RNF113A (UniProt O15541),0.009,-0.003,0.005,-0.049,0.111,0.015,-0.038,0.024,0.017,-0.03,0.021,-0.012,-0.042,0.04,0.009,-0.056,-0.021,0.017,0.031,-0.056
R3HCC1 (UniProt Q9Y3T6),0.02,0.058,0.016,-0.028,-0.045,0.022,-0.061,0.017,-0.001,0.025,0.07,0.036,0.009,0.044,-0.015,-0.022,-0.066,0.082,0.029,0.021
